Screening data deposited in PubChem by National Center for Advancing Translational Sciences (NCATS).
An excerpt weighted towards active compounds, which were near 2.6% of everything screened.
S16 F2sN tox – toxic to S16 Pmp22-F2sN Schwann cells; S16 Pmp22-F2sN Schwann cells viability, CellTiter-Glo, 24 h; Potency, µM (top dose mostly 57.5 µM), inactives show at the top dose activity change, negative = cytotoxicity, actives largely listed as cytotoxic; actives 0.48% (n = 43,000); also: potency is read from the fitted curve at half-maximal effect; % is scaled to controls: 0 for no effect and ±100 for the full control effect; nearly all actives have a fitted effect of over 65% in size
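Used to flag compounds lowering reporter output through toxicity, this quantitative HTS measures ATP-based CellTiter-Glo luminescence in S16 Pmp22-F2sN Schwann cells after 24 h compound exposure at 37C.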
PMP22 txn prim – modulates PMP22 transcription in S16 Schwann cells. AID 1508649. Potency, µM (titrated, usually from 57.5 µM), for inactives: at the top dose activity change, negative = inhibition, hits mostly inhibitors. S16 Pmp22-F2sN Schwann cells, FLuc/NLuc coincidence luminescence, 24 h. actives 2% (n = 43,000); active = clear falling dose curves in both reporters; inconclusive = both reporters move, but less clearly or upward; inactive = either reporter flat; the % is the NLuc reporter signal; also: potency is read from the fitted curve at half-maximal effect; % is scaled to controls: 0 for no effect and ±100 for the full control effect
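qHTS, 1536-well. Cells seeded, compounds added by pin tool, 24 h 37C. Nano-Glo reagent 1 (lysis/FLuc), 10 min RT, read; Stop&Glo, 10 min RT, read NLuc.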
pS6 MEF inh – mTORC1 pathway inhibition measured by phospho-rpS6 | Potency, µM (series often up to 38.3 µM), for inactives: at the top dose activity change, negative = inhibition, hits mostly inhibitors | actives 0.78% (n = 44,000) | Tsc2-/- p53-/- MEF, phospho-rpS6 immunofluorescence/PI, 24 h;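 also: potency is read from the fitted curve at half-maximal effect; plate controls were DMSO for no effect and rapamycin for full effect; nearly all actives have a fitted effect of over 50% in size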
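Readout is phospho-S6 Alexa 488 signal normalized to PI per well, reported as % active cells with thresholds set from rapamycin (7.5 nM) and DMSO controls. Cells: Tsc2-/-, p53-/- MEFs, 24 hrs compound at 37 C; PI cell number serves as viability.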
SKOV3 invasion – inhibitors of ovarian cancer cell adhesion and invasion in omental model; SKOV3ip1-GFP adhesion/invasion on 3D omental model, fluorescence; Potency, µM (highest dose often 45.8 µM), for inactives: at the top dose activity change, negative = inhibition, most hits filed as inhibitors; actives 0.1% (n = 46,000); AID 1963576;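 also: potency is read from the fitted curve at half-maximal effect; plate controls were DMSO wells for no effect and tomatine positive control wells for full effect; nearly all actives have a fitted effect of over 65% in size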
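Adhesion/invasion was scored as fixed GFP-labeled SKOV3ip1 cell counts (488/509 nm), normalized to DMSO and tomatine controls. Cancer cells in serum-free medium, with four compound doses (0.36-46 umol/L), sat 2 hr at RT then 16 hr at 37 C on a 48 hr fibroblast/mesothelial/ECM culture.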
NLuc saturating – counter-screen for PMP22 expression modulators: NanoLuc inhibition, saturating substrate; actives 4% (n = 690); shares compounds with PMP22 txn prim; Potency, µM (highest dose often 57.5 µM), inactives show at the top dose activity change, negative = inhibition, most hits filed as inhibitors; Secreted NLuc enzyme (filtered S16 cell medium), Nano-Glo luminescence; also: potency is read from the fitted curve at half-maximal effect; % is scaled to controls: 0 for no effect and ±100 for the full control effect
NLuc Km ctr – counter-screen for PMP22 expression modulators: NanoLuc inhibition at Km. Potency, µM (top dose mostly 57.5 µM), for the others: at the top dose activity change, negative = inhibition, usual class: inhibitors. shares compounds with PMP22 txn prim. secreted NLuc enzyme, coelenterazine luminescence, Km conditions. AID 1508639. actives 5% (n = 690); also: potency is read from the fitted curve at half-maximal effect; % is scaled to controls: 0 for no effect and ±100 for the full control effect
FLuc counter – firefly luciferase enzyme inhibition artifact for PMP22 screen | Potency, µM (titrated, usually from 57.5 µM), without a hit: top-dose activity, negative = inhibition, most hits filed as inhibitors | purified P. pyralis FLuc, luminescence, 10 min | 690 tested, under 10 active | shares compounds with PMP22 txn prim; also: % of control where 0% means no effect
Target sequence (P08659 whole entry, looked up): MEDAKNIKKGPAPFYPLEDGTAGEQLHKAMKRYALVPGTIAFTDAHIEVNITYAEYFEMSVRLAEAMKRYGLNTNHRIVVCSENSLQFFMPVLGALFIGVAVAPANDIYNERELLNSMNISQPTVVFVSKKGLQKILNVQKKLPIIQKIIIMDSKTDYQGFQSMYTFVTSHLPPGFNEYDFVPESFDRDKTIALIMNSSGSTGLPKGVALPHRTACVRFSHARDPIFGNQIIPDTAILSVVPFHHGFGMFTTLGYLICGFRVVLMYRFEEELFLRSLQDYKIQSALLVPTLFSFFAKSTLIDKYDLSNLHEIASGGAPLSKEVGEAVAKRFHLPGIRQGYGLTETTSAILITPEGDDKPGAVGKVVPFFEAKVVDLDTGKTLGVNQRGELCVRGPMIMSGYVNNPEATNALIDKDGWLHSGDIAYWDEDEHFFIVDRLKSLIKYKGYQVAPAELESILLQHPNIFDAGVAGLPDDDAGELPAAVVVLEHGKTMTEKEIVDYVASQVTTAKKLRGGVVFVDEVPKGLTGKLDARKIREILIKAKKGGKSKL
S16 F2sN tox cnf – confirmation of cytotoxicity in S16 Pmp22-F2sN Schwann cells (luciferase reporters placed in the Pmp22 gene); Potency, µM (top dose mostly 57.5 µM), for inactives: at the top dose activity change, negative = viability loss, actives largely listed as cytotoxic; actives 7% (n = 690); S16 Schwann cells viability, CellTiter-Glo ATP luminescence, 24 h; shares compounds with PMP22 txn prim; also: potency is read from the fitted curve at half-maximal effect; % is scaled to controls: 0 for no effect and ±100 for the full control effect
PMP22 txn cnf – confirmation of modulators of PMP22 gene transcription in S16 cells. shares compounds with PMP22 txn prim. S16 Schwann cells Pmp22-F2sN, dual luciferase, 24 h. Potency, µM (series often up to 57.5 µM), without a hit: at the highest dose activity change, negative = inhibition, hits mostly inhibitors. actives 22% (n = 690); active = clear falling dose curves in both reporters; inconclusive = both reporters move, but less clearly or upward; inactive = either reporter flat; the % is the FLuc reporter signal; also: potency is read from the fitted curve at half-maximal effect
PMP22 HiBiT cnf – rat PMP22 protein level modulation, confirmatory. AID 1508647. S16 Schwann cells Pmp22-HiBiT, luminescence, 48 h. Potency, µM (titrated, usually from 27.9 µM), without a hit: at the highest dose activity change, negative = inhibition, actives largely listed as inhibitors. 95 tested, under 10 active. shares compounds with PMP22 txn prim
Target sequence (P25094 whole entry, looked up): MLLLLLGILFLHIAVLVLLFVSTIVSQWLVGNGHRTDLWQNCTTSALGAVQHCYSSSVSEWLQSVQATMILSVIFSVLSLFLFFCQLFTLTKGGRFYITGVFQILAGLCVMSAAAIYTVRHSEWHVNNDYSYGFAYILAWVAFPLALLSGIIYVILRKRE
Starred values were filed as active, the others as inactive; i = inactive; ? = inconclusive; / = no result shown. Unless noted, calls follow the shape of the dose curve; as a rule, active = well fitted curve in the direction sought with a large enough effect; inconclusive = small, poorly fitted or top-dose-only effect, or another doubt; inactive = no such curve, though single readings can be large; an effect the other way counts as inactive or inconclusive.

SMILES	S16 F2sN tox	PMP22 txn prim	pS6 MEF inh	SKOV3 invasion	NLuc saturating	NLuc Km ctr	FLuc counter	S16 F2sN tox cnf	PMP22 txn cnf	others
Nc1nc(F)nc2c1ncn2[C@@H]1O[C@H](COP(=O)(O)O)[C@@H](O)[C@H]1O	/	/	/	-17%	/	/	/	/	/
CC(C)(O)CC(=O)NCCn1ccc2ncnc(Nc3ccc(Oc4cccc(C(F)(F)F)c4)c(Cl)c3)c21	/	/	/	5%	/	/	/	/	/
CSc1ccc(C(=O)Nc2ccc(-c3nc4ccccc4s3)c(O)c2)cc1	1%	-33%	0%	-18%	/	/	/	/	/
CN(C)CCNC(=O)c1ccc(-n2c(-c3ccccc3)cc3c2CCCC3)cc1	26%	20µM*	?	i	-1%	-1%	-8%	?	?
Cc1ccc(Cl)cc1N1CCN(C(=O)c2ccc(C)c(-n3c(C)nc4cccnc43)c2)CC1	?	19µM*	-3%	5%	22µM*	19µM*	7%	-14%	?
Cc1cc(CN2CCN(c3c(Br)cnc4nc(-c5ccc(N6CCN(C)CC6)cc5)[nH]c34)CC2)no1	/	/	/	3%	/	/	/	/	/
O=c1[nH]c(=O)n([C@H]2C[C@@H](O)[C@@H](CO)O2)cc1C(F)(F)F	/	/	/	-2%	/	/	/	/	/
CCOC(=O)c1c(NC(=O)COc2ccc(Br)cc2)sc(C(C)=O)c1C	-23%	2.1µM*	3%	-6%	-3%	3%	-5%	-9%	-6%
O=C(Nc1nnc(-c2ccco2)o1)c1cc(-c2ccccc2)nc2ccccc12	/	/	/	-1%	/	/	/	/	/
COC(=O)c1c(C)oc2ccc(N(C(=O)c3ccncc3)S(=O)(=O)c3c(C)cc(C)cc3C)cc12	-12%	3.8µM*	-16%	-4%	-8%	6%	11%	-7%	?
CCOCCCn1c(=N)c(C(=O)NC2CCCC2)cc2c(=O)n3cccc(C)c3nc21	-3%	?	-6%	17%	-5%	1%	0%	24%	?
CN(C)C(=O)[C@H](O)[C@H](Cc1ccccc1)NC(=O)c1cc2cc(Cl)ccc2[nH]1	/	/	/	10%	/	/	/	/	/
COCCNc1nc2c(c(=O)n(C)c(=O)n2C)n1Cc1c(F)cccc1Cl	?	13µM*	-1%	6%	1%	-2%	4%	11%	-9%
COc1ccc(Cl)cc1NC(=O)CSC1=Nc2ccccc2C2=NC(CCC(=O)NCc3ccco3)C(=O)N12 (stereo not drawn)	?	20µM*	-7%	3%	?	?	-7%	-18%	?
N#Cc1ccc(Oc2ccc3c(c2)COB3O)cc1	/	/	/	-5%	/	/	/	/	/
CCOc1ccc(CCNc2nc3ccccc3n3c(C)nnc23)cc1OCC	-3%	?	-8%	-15%	?	?	1%	0%	?
CCOC(=O)c1cc2c(=O)n3ccccc3nc2n(CC2CCCO2)c1=NC(=O)c1cccc(C(F)(F)F)c1 (stereo not drawn)	1%	4.9µM*	-20%	i	-19%	?	9%	5%	?
CN(C)c1ccc(C2Nc3ccc4ccccc4c3C3=C2C(=O)CC(C)(C)C3)cc1Br (stereo not drawn)	/	/	/	5%	/	/	/	/	/
CCC(C)NC(=O)c1ccc(-n2c(-c3ccccc3)cc3c2CCCC3)cc1 (stereo not drawn)	4%	?	0%	i	/	/	/	/	/
COc1ccc2c(c1)-c1nc(NC(=O)c3cc(Cl)ccc3OC)sc1CC2	-3%	17µM*	3%	-7%	-15%	-9%	2%	?	?
COc1ccc(-n2c(SCC(=O)NCc3ccc(Cl)cc3)nc3ccsc3c2=O)cc1	-2%	16µM*	-6%	i	-8%	4%	-3%	7%	-28%
C[C@]12CC[C@@H]3c4ccc(O)cc4CC[C@H]3[C@H]1[C@@H](O)[C@@H](O)[C@H]2O	/	/	/	7%	/	/	/	/	/
CCCOc1ccc(CN2C(=O)C(=O)c3cccc(C)c32)cc1	-7%	11µM*	?	?	?	?	-16%	?	?
COc1ccc(CN2CCN(c3ncnc4sc5c(c34)CCCC5)CC2)cc1F	?	5.3µM*	-6%	3%	-20%	-2%	-13%	-23%	?
CCCn1c(=O)c2[nH]c(-c3cnn(Cc4cccc(C(F)(F)F)c4)c3)nc2n(CC)c1=O	/	/	/	3%	/	/	/	/	/
SMILES	S16 F2sN tox	PMP22 txn prim	pS6 MEF inh	SKOV3 invasion	NLuc saturating	NLuc Km ctr	FLuc counter	S16 F2sN tox cnf	PMP22 txn cnf	others
Cc1nnc(N2CCC(C(=O)NC3CCCCC3)CC2)c2nn(-c3ccc(Cl)cc3)c(C)c12	-2%	-5%	-7%	3%	/	/	/	/	/
COc1ccc(N2CCN(CCCNC(=O)c3ccc4nc(Cc5ccccc5)oc4c3)CC2)cc1	?	19µM*	-4%	?	?	?	-2%	?	?
Cc1ccc(/C=C(\C#N)c2nc3ccccc3c(=O)[nH]2)cc1	2%	-17%	6%	5%	/	/	/	/	/
COc1cccc(Cn2c(CNC(=O)c3cc([N+](=O)[O-])ccc3Cl)nc3cccnc32)c1	2%	13µM*	-1%	-62%	-4%	-4%	-2%	7%	4%
CCCCn1c(=O)c2oc3ccccc3c2n(CC(=O)Nc2cc(C)ccc2C)c1=O	0%	?	-5%	-1%	/	/	/	/	/
CC(C)(O)c1cc2nc(-c3cnc(N)nc3)nc(N3CCOCC3)c2s1	/	/	/	1%	/	/	/	/	/
O=C(Nc1cccc(C(F)(F)F)c1)c1ccc2snnc2c1	-2%	-7%	0%	15%	/	/	/	/	/
